LASV entry inh: qHTS for Inhibitors of binding or entry into cells for Lassa Virus. 300,000 compounds, 1.2% hits. Potency, µM (top dose mostly 37.9 µM), for the others: at the top dose activity change, negative = inhibition, usual class: inhibitors. Lassa virus pseudotype entry inhibition, cell reporter; calls by dose curve; tested in HEK293 cells; also: potency is read from the fitted curve at half-maximal effect; % is scaled to controls: 0 for no effect and ±100 for the full control effect; nearly all actives have a fitted effect of over 50% in size
HCV inh: qHTS Assay for Inhibitors of Hepatitis C Virus (HCV) | Huh7.5.1 HCVcc-Cre infection, luciferase reporter, 44 h | Potency, µM (top dose mostly 41.8 µM), for the others: top-dose activity change, negative = inhibition, usual class: inhibitors | 340,000 compounds, 3.4% hits; active = well fitted inhibition curve with a large enough effect; inconclusive = small, poorly fitted or top-dose-only effect, or another doubt; inactive = no such curve, though single readings can be large or run the other way; also: potency is read from the fitted curve at half-maximal effect; % is scaled to controls: 0 for no effect and ±100 for the full control effect
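Antiviral activity was scored by luciferase reporter output from cells infected with HCVcc-Cre (~0.5 moi) in presence of compound, 44 h infection period, cells seeded 1,000/well 4 h prior.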
MARV entry inh: qHTS for inhibitors of binding or entry into cells for Marburg Virus; Marburg virus pseudotyped entry inhibition, cell reporter; Potency, µM (top dose mostly 37.8 µM), inactives show at the highest dose activity change, negative = inhibition, hits mostly inhibitors; 300,000 compounds, 1.8% hits; calls by dose curve; tested in HEK293 cells; also: potency is read from the fitted curve at half-maximal effect; % is scaled to controls: 0 for no effect and ±100 for the full control effect
Cycloheximide cs: Cycloheximide Counterscreen for Small Molecule Inhibitors of Shiga Toxin; max response, %; 300,000 compounds, 12% hits; cell reporter, cycloheximide protein synthesis inhibition counterscreen; in the data active = max response mostly above about 13%, no sharp cut-off; inactive = mostly below about 14%; also: read at 38.3 µM for the half of the compounds with a filed dose; 0% is about no effect
Shiga inhibitor: A qHTS for Small Molecule Inhibitors of Shiga Toxin; AID 2315, 2010; Vero cells, Shiga toxin protein synthesis inhibition reporter; 290,000 compounds, 9.2% hits; inhibition, % at 38.7 µM; in the data active = inhibition mostly above about 28%, no sharp cut-off; inactive = mostly below about 43%; also: 0% is about no effect
FMDV inh: High Throughput Screening for Foot and Mouth Disease Virus Antivirals; AID 1159524, 2015; FMDV antiviral cell-based qHTS; 410,000 compounds, 1.2% hits; Potency, µM (highest dose often 57.9 µM), without a hit: at the top dose activity change, negative = inhibition, usual class: inhibitors; calls by dose curve; tested in HEK293T cells; also: read-out not given here; potency is read from the fitted curve at half-maximal effect; % is scaled to controls: 0 for no effect and ±100 for the full control effect; nearly all actives have a fitted effect of over 45% in size
* = called active by the depositor; ? = inconclusive; · = no result shown; + = active, no number; [ ] = dose if it differs, or a comment. The list is not random: actives were taken first. Their share in the collection is about 13%.

SMILES	LASV entry inh	HCV inh	MARV entry inh	Cycloheximide cs	Shiga inhibitor	FMDV inh
COc1ccc(-c2[nH]ncc2N=Nc2cc(C)cc(C)c2)cc1	?	2.2µM*	?	3	-5	-14%
O=C(Nc1nc(-c2ccccc2)c(-c2ccccc2)s1)c1ccc(S(=O)(=O)N(CCCl)CCCl)cc1	5µM*	-10%	?	-3	-5	-9%
COc1ccc(S(=O)(=O)N2CCCN(CC(=O)Nc3ccccc3F)CC2)cc1	?	3%	-3%[46.1 µM]	2	-9	-11%
Clc1ccc(CSc2cnnc3ccccc23)cc1Cl	11%[46.1 µM]	8%	?	·	·	16%
O=C(NCc1ccco1)c1ccc(-c2ccc(Cl)cc2)o1	·	?	·	37*	78*	23%
COc1cccc(CNc2ncn[nH]2)c1OCc1ccccc1F	4%	7%	6%	17	-12	-7%
Cc1ccccc1Nc1nc(CSc2nnc(-c3ccoc3C)n2C)cs1	-9%	0%	-1%	21*	58	0%
O=C(Cn1nnc(-c2ccc3c(c2)OCO3)n1)N1CCOCC1	26%	16%	?	13	83	2%
Cn1ncc(N2CCN(C(=O)c3ccc(Cl)cc3)CC2)c(Cl)c1=O	1%[46.1 µM]	8%	28%[46.1 µM]	-3	-10	-11%
COCCNC(=O)c1c[nH]c2ccc(S(=O)(=O)Nc3ccc(F)cc3F)cc2c1=O	18%[46.1 µM]	3%	7%[46.1 µM]	15*	-10	12%
O=[N+]([O-])c1ccc(C(O)CN2CCN(C/C=C/c3ccccc3)CC2)cc1 (stereo not drawn)	11%	13µM*	?	-1	-2	0%
Cc1nn2c(NCc3ccccn3)cc(C(C)C)nc2c1-c1ccccc1	·	4µM*	·	1	-5	-27%
CCOC(=O)CSC1=C(C#N)[C@H](c2ccc3c(c2)OCO3)CC(=O)N1	·	·	16µM*	·	·	·
CCOC(=O)C1CCC(CN(Cc2c(Cl)cccc2Cl)S(=O)(=O)c2ccc(F)cc2)CC1 (stereo not drawn)	?	·	·	·	·	-11%
CC(=O)c1cccc(OCC(=O)N2CCCc3ccccc32)c1	11%[46.1 µM]	-5%	?	23*	32	24%
CCN(CC)CCn1c2ccccc2c2nc3ccccc3nc21	·	?	·	44*	53*	-15%
COC(=O)c1sc2ccccc2c1N	·	?	·	32*	60*	39%
O=C(CSc1nnc(-c2ccccc2O)o1)N1CCCCC1	?	13%	?	28*	42*	29%
Cc1cc(/C=C2\SC(=S)N(Cc3ccco3)C2=O)c(C)n1-c1cccnc1	11%	?	21%	16	-3	10%
COC(=O)c1ccccc1NC(=O)c1nc(S(=O)(=O)Cc2cccc(C)c2)ncc1Cl	0%[46.1 µM]	·	2%[46.1 µM]	·	·	?
O=C(N/N=C/c1cccs1)c1ccc2ccccc2c1	-27%	-22%	?	54*	109*	89%
Cc1ccccc1OCCC(=O)OCC(=O)NCCNC(=O)COC(=O)CCOc1ccccc1C	10%	17%	3%[46.1 µM]	·	·	-10%
Cc1cc[n+](CC(=O)c2cc3ccccc3oc2=O)cc1	-1%	19%	9%	60*	+	34%
O=C(Cc1ccccc1)NCC(=O)Nc1cc(Cl)ccc1Cl	?	13%	?	-6	-3	-1%
O=C(CN(C(=O)c1csnn1)c1ccccc1C(F)(F)F)NCc1ccccc1	-24%[46.1 µM]	?	3%[46.1 µM]	-2	-5	-1%
O=C(Nc1ccccc1N1CCOCC1)c1cc(F)cc(F)c1	-2%[46.1 µM]	2%	3%[46.1 µM]	12	-2	-15%
COc1ccccc1N(C)S(=O)(=O)c1ccc(C(=O)Nc2ncc(C)s2)cc1	?	14µM*	-28%	·	·	?
CCC(C)/C(C)=N/NC(=O)c1ccc(CSc2nc3ccccc3s2)cc1 (stereo not drawn)	?	?	-10%	20*	34	-16%
N#Cc1cccc(C(=O)N(CCc2ccccc2)Cc2cccs2)c1	?	-14%	2%[46.1 µM]	-2	-19	-4%
